High-throughput results as filed in PubChem BioAssay.
SMN2 splice up: qHTS Assay for Enhancers of SMN2 Splice Variant Expression; HEK293 SMN2-luciferase splicing reporter, luminescence, 30-36 h; Potency, µM (titrated, usually from 46.1 µM), most hits filed as activators; actives 2.8% (n = 210,000); AID 1458, 2008; also: nearly all actives have a fitted effect of over 55% in size
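qHTS luciferase splicing reporter: luminescence rises when SMN2 exon 7 is included in transfected HEK293 cells. Compound exposure lasted 30-36 h at 37C, with 4.5 mM final sodium butyrate as control, followed by a ONE-Glo read.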
FLuc modulator: qHTS profiling assay for firefly luciferase inhibitor/activator using purifed enzyme and Km concentrations of substrates (counterscreen for miR-21 project); purified FLuc, Km substrates, luminescence inhibition; Potency, µM (series often up to 57.5 µM), actives largely listed as inhibitors; actives 6.9% (n = 360,000); AID 588342, 2011; also: nearly all actives have a fitted effect of over 55% in size
Target sequence (P08659 whole entry, looked up): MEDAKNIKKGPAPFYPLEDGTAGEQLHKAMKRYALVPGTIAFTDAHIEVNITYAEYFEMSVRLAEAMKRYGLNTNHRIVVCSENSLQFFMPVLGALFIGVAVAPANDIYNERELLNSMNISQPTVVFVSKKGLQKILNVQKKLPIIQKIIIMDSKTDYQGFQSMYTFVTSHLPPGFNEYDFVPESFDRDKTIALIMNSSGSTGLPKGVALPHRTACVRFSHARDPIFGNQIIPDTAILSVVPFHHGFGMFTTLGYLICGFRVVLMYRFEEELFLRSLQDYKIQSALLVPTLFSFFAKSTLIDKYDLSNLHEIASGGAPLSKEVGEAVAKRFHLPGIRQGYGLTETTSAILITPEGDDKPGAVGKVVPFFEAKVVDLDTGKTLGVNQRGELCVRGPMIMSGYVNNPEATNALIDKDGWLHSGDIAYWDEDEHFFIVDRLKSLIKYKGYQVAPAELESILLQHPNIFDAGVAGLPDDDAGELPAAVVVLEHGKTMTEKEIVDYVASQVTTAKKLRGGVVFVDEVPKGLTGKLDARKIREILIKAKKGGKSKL
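Purified P. pyralis luciferase, 10 nM final, with Km-level 10 uM D-luciferin and 10 uM ATP in 50 mM Tris acetate pH 7.5, 10 mM Mg acetate, 0.01% Tween-20, 0.05% BSA; 6-point qHTS titration about 60 µM downward; luminescence read.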
Rab9 promoter act: qHTS Assay for Rab9 Promoter Activators; actives 2.8% (n = 320,000); Huh7 Rab9 promoter-luciferase reporter, luminescence, 24 h; Potency, µM (doses to about 9.22 µM), hits mostly activators; also: nearly all actives have a fitted effect of over 60% in size
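Rab9 promoter-driven luciferase in stably transfected Huh7 cells; 1500 cells/well rested 2 h, exposed to compound in DMSO for 24 h at 37 °C, 5% CO2. Luminescence read 10 min after adding luciferase reagent at ambient temperature.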
NPC1 prom act: qHTS Assay for NPC1 Promoter Activators; actives 2.4% (n = 320,000); Potency, µM (highest dose often 9.22 µM), most hits filed as activators; Huh7 NPC1 promoter luciferase reporter, 24 h; also: nearly all actives have a fitted effect of over 60% in size
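Huh7 cells stably carrying NPC1 promoter–luciferase, plated in Opti-MEM with 10% FBS for 2 h, were exposed to compound in DMSO for 24 h at 37 °C; luciferase reagent was added for 10 min and luminescence read.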
ELG1 DNA repair: qHTS screen for small molecules that inhibit ELG1-dependent DNA repair in human embryonic kidney (HEK293T) cells expressing luciferase-tagged ELG1. AID 504467, 2011. HEK293T ELG1-luciferase reporter, luminescence, 16 h; DNA damage induced by 5-fluorouridine. actives 2.3% (n = 330,000). Potency, µM (top dose mostly 46.1 µM), most hits filed as inhibitors; also: nearly all actives have a fitted effect of over 55% in size
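Reporter activity after DNA damage by 5-fluorouridine is monitored. Compound-treated cells incubate 16 hr at 37 °C, then ONE-Glo is added for 30 min before luminescence reading.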
ELG1 genotoxic: qHTS screen for small molecules that induce genotoxicity in human embryonic kidney (HEK293T) cells expressing luciferase-tagged ELG1; HEK293T ELG1-luciferase reporter, luminescence, 16 h; Potency, µM (top dose mostly 46 µM), hits mostly activators; actives 1.3% (n = 330,000); AID 504466, 2011; also: nearly all actives have a fitted effect of over 60% in size
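Genotoxicity was scored as increased ELG1-luciferase reporter signal, measured by ONE-Glo luminescence (30 min, room temperature). Compound or vehicle exposure of the HEK293T reporter cells lasted 16 hr at 37°C.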
ELG1 FLuc counter: qHTS screen for small molecules that inhibit ELG1-dependent DNA repair: Hit Confirmation in Cell-Based Luciferin Assay; shares compounds with ELG1 DNA repair; cell-free firefly luciferase luminescence counter-screen, ViewLux; Potency, µM (highest dose often 46.1 µM), hits mostly inhibitors; actives 3% (n = 350); AID 624247, 2012
ELG1 Luc conf: HTS assay for small molecules that inhibit ELG1-dependent DNA repair in human embryonic kidney (HEK293T) cells expressing luciferase-tagged ELG1: Hit Confirmation; shares compounds with ELG1 DNA repair; HEK293T ELG1-luciferase levels, luminescence; cells co-treated with 5-fluorouridine; Potency, µM (highest dose often 46.1 µM), hits mostly inhibitors; actives 68% (n = 670); AID 624248, 2012; also: nearly all actives have a fitted effect of over 55% in size
ELG1-Luc MMS: MMS-stimulated human ELG1 repair inhibition, confirmed. Potency, µM (series often up to 46.1 µM), hits mostly inhibitors. actives 53% (n = 670). shares compounds with ELG1 DNA repair. AID 624249. HEK293T luciferase-tagged ELG1 level, MMS stimulated; also: nearly all actives have a fitted effect of over 60% in size
ELG1 5-FU: qHTS screen for small molecules that inhibit ELG1-dependent DNA repair: Hit Confirmation with 5FU Viability. cell viability with 5-FU, ELG1-dependent repair. AID 624250, 2012. Potency, µM (series often up to 46.1 µM), most hits filed as cytotoxic. shares compounds with ELG1 DNA repair. 670 tested, under 10 active;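 also: ELG1-luc HEK293T cells cotreated with 5-fluorouridine at 10 µM final; viability measured 16 h after compound addition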
ELG1 MMS cell: qHTS screen for small molecules that inhibit ELG1-dependent DNA repair: Hit Confirmation with MMS Viability. actives 33% (n = 670). Cell viability with MMS, ELG1-dependent DNA repair. Potency, µM (titrated, usually from 46.1 µM), actives largely listed as cytotoxic. shares compounds with ELG1 DNA repair;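 also: ELG1-luc HEK293T cells co-treated with 10 µM MMS; viability read 16 h after compound addition; nearly all actives have a fitted effect of over 60% in size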
Cell viab unstim: qHTS screen for small molecules that inhibit ELG1-dependent DNA repair: Hit Confirmation with Unstimulated Viability Assay; shares compounds with ELG1 DNA repair; Potency, µM (highest dose often 45.9 µM), most hits filed as cytotoxic; actives 8% (n = 900); AID 624252, 2012; cell viability counter-screen, unstimulated, luminescence;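 also: compound exposure lasted 16 hours before reading; nearly all actives have a fitted effect of over 55% in size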
FLuc enzyme: qHTS screen for small molecules that inhibit ELG1-dependent DNA repair: Hit Confirmation in Biochemical Luciferin Assay | AID 624253, 2012 | actives 10% (n = 350) | shares compounds with ELG1 DNA repair | purified firefly luciferase, luminescence counter-screen | Potency, µM (highest dose often 57.5 µM), most hits filed as inhibitors
A number is an active result; n = inactive; u = inconclusive; x = no result given. An excerpt weighted towards active compounds, which were near 9.4% of everything screened. Calls follow the shape of the dose curve; as a rule, active = well fitted curve in the direction sought with a large enough effect; inconclusive = small, poorly fitted or top-dose-only effect, or another doubt; inactive = no such curve, though single readings can be large; an effect the other way counts as inactive or inconclusive.

SMILES	SMN2 splice up	FLuc modulator	Rab9 promoter act	NPC1 prom act	ELG1 DNA repair	ELG1 genotoxic	ELG1 FLuc counter	ELG1 Luc conf	ELG1-Luc MMS	ELG1 5-FU	ELG1 MMS cell	Cell viab unstim	FLuc enzyme
CCOc1ccc(NC(=O)CSc2nccn2-c2cccc(C)c2C)cc1	x	n	x	x	x	x	x	x	x	x	x	x	x
Cc1ccc(C(=O)Nc2ccc(N3CCCC3)cc2)c(C)c1	x	u	n	n	n	n	x	x	x	x	x	x	x
O=C(c1ccc(Cl)c(S(=O)(=O)N2CCOCC2)c1)N1CCN(c2ccccc2)CC1	x	n	n	n	0.082µM	n	n	u	n	n	n	u	n
CC1=C(C(=O)OCc2ccc3c(c2)OCO3)C(c2ccc(Cl)cc2)NC(=O)N1 (centres undefined)	n	n	n	n	0.23µM	n	u	0.2µM	0.89µM	n	u	u	n
Cc1c(C(=O)Nc2nccs2)oc2ccc(Br)cc12	x	x	x	x	u	9.2µM	x	x	x	x	x	n	x
COc1cc(Cl)c(C)cc1NC(=O)CN(C)Cc1cccc(OC)c1OC	n	n	n	n	2.6µM	n	x	25µM	16µM	n	14µM	u	x
COc1ccc(Cn2c(O)c(C=Nc3ccccc3C(=O)O)c3ccccc3c2=O)cc1	x	n	n	n	4.1µM	n	x	3.5µM	2.5µM	n	2.8µM	u	x
COc1ccc(/C=N/NC(=O)c2ccoc2C)cc1CN1CCN(c2ccc(F)cc2)CC1	x	u	n	n	2.6µM	n	x	2.5µM	n	u	n	u	x
CS(=O)(=O)c1ccc2nc(N)sc2c1	n	n	n	n	u	n	x	x	x	x	x	x	x
COc1cc(NS(=O)(=O)c2ccc(N/C=C(\C#N)c3nc4ccccc4o3)cc2)nc(OC)n1	n	n	n	n	n	n	x	x	x	x	x	x	x
COc1cccc2c1cc1c(=O)n(CC(=O)N3CCN(c4cccc(C)c4)C(C)C3)nc(C)n12 (centres undefined)	n	n	x	x	x	x	x	x	x	x	x	x	x
